Rows were chosen to be rich in hits. Some 18% of all compounds tested hit in one or more screens of this group.
TDP1 inh = inhibitors of human tyrosyl-DNA phosphodiesterase TDP1; Q9NUW8; recombinant TDP1, AlphaScreen DNA substrate cleavage; Potency, µM (highest dose often 130 µM), for inactives: top-dose activity change, negative = inhibition, most hits filed as inhibitors; hit rate 0.28% among 350,000; AID 485290; further: nearly all actives have a fitted effect of over 40% in size
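E. coli-derived human Tdp1, 1 nM final. Cpd preinc 15 min RT; substrate 15 nM final, 5 min RT; AS bead mix 10 ug/ml final, 10 min RT. Signal loss = tyrosine-FITC cleavage. No-enzyme wells = max signal.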
VDR inhibitor = inhibitors of human vitamin D receptor | hit rate 0.93% among 400,000 | VDR-SRC2-3 peptide fluorescence polarization, 2 h | P11473 | Potency, µM, inactives show max response, negative = inhibition, actives largely listed as inhibitors
Target sequence (P11473 whole entry, looked up): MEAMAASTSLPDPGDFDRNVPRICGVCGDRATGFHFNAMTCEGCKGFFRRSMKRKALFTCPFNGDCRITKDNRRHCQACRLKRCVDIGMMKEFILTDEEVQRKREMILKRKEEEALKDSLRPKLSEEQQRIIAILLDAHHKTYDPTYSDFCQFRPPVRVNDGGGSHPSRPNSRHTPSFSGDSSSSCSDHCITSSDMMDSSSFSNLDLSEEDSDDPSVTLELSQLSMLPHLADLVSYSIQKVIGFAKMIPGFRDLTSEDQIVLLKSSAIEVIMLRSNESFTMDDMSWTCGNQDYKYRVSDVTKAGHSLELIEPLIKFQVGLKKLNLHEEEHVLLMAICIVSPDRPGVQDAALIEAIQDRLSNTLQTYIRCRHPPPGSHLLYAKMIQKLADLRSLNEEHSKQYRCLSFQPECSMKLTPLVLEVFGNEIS
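Reagent solutions, kept cold and dark, are dispensed first; compounds are then pinned in at 23 nl, plates briefly spun, and incubated 2 h at ambient temperature. Inhibition of VDR–SRC2-3 peptide binding is read by fluorescence polarization.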
TDP1 cell noCPT = qHTS for Inhibitors of human tyrosyl-DNA phosphodiesterase 1 (TDP1): qHTS in cells in absence of CPT; DT40 Tdp1-/- hTDP1 cells, no CPT, ATP luminescence, 48 h; Potency, µM (highest dose often 46.2 µM), for the others: top-dose activity change, negative = growth inhibition, most hits filed as inhibitors; hit rate 15% among 420,000; AID 686978, 2013; further: nearly all actives have a fitted effect of over 55% in size
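Growth kinetics read by CellTiter-Glo luminescence after ≥48 hr at 37 °C. Cells: DT40 Tdp1-/- stably carrying human TDP1, 400 per well, compound exposure in the absence of CPT (DMSO vehicle).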
PLK1 PBD inh = PLK1 (human) polo-box domain binding inhibition; P53350; Plk1 PBD binding of FITC phosphopeptide, fluorescence polarization; Potency, µM, for inactives: max response, negative = inhibition, most hits filed as inhibitors; hit rate 2.8% among 360,000; AID 720504; further: series mostly up to about 57 µM; nearly all actives have a fitted effect of over 65% in size
KAT2A inh = blocks human GCN5L2 histone acetyltransferase. GCN5L2 HAT assay, ThioGlo1 CoA-SH fluorescence. Q92830. hit rate 0.21% among 390,000. Potency, µM (top dose mostly 58.9 µM), for the others: at the top dose activity change, negative = inhibition, hits mostly inhibitors
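GCN5L2 (20 nM) in 50mM HEPES pH 7.5, 0.1mM EDTA, 0.01% Tween-20 preincubated 15 min with compounds at room temperature. Reaction started with H3(1-25) 75uM, acetyl-CoA 70uM, ThioGlo1 50uM; CoA-thiol fluorescence (Ex340/Em540) read at 0 and 20 min.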
DT40 TDP1 CPT = growth inhibition of DT40 Tdp1-/-;hTDP1 cells with camptothecin (screen for TDP1 inhibitors); chicken DT40 Tdp1-/-;hTDP1 cells + 20 nM CPT, ATP luminescence, 48 h; Potency, µM (titrated, usually from 46.2 µM), inactives show top-dose activity change, negative = growth inhibition, hits mostly inhibitors; hit rate 12% among 420,000; AID 686979; further: nearly all actives have a fitted effect of over 55% in size
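Chicken DT40 Tdp1-/- cells stably complemented with human TDP1 were seeded at 400 cells/well in medium containing 20 nM camptothecin, exposed to pin-transferred compounds, and grown at 37 °C for at least 48 hr. Viability was read as ATP luminescence.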
* hit, by the source's call; ? = inconclusive; . = not tested or not shown; [ ] = dose if it differs, or a comment. The call rests on the fitted dose curve; in most records, active means well fitted curve in the direction sought with a large enough effect; inconclusive means small, poorly fitted or top-dose-only effect, or another doubt; inactive means no such curve, though single readings can be large; an effect the other way counts as inactive or inconclusive. On the % scale 0 is the no-effect control and ±100 the full control effect; potency means the concentration at half of the fitted maximal effect.

SMILES | TDP1 inh | VDR inhibitor | TDP1 cell noCPT | PLK1 PBD inh | KAT2A inh | DT40 TDP1 CPT
Cc1cc(C)cc(NC(=S)Nc2ccc(Cl)c(Cl)c2)c1 | -5.1% | -8.3% | 20.6µM* | -9.6% | -10.7% | ?
CCC(=O)N1CCc2cc(S(=O)(=O)NC(CC(C)C)C(=O)NCCc3ccccc3)ccc21 (stereo not given) | 4.7% | -3.8% | ? | . | 0.1% | ?
CC1(C)CC(=O)C2=C(C1)O[C@@]1(c3ccsc3)Cc3cc(C#N)ccc3C2O1 | . | . | . | . | -15.9%[12.7 µM] | .
COc1ccccc1CN(C)C(=O)c1cc(S(=O)(=O)N2CCCCCC2)ccc1OC | . | . | ? | -3.4% | . | ?
O=C(CSC1=NNC(c2ccccn2)S1)Nc1cccc(Cl)c1 (stereo not given) | . | ? | 1.84µM* | -22.9% | 4.1% | 1.84µM*
Cc1ccc(NC(=O)/C=C/c2ccccc2Cl)cc1Cl | -4.0%[12.3 µM] | 2.3% | -21.9% | . | -0.2% | -19.3%
Cc1cc(C2=NNC(=NCCc3ccccc3)SC2)c(C)n1CC1CCCO1 (stereo not given) | 4.6% | -12.0% | ? | -18.1% | -8.1% | 16.4µM*
CC1(OC(=O)CCc2ccccc2)C(=O)C=C2C=C(c3ccc(C#N)cc3)N(C(CO)CO)C=C2C1=O (stereo not given) | 2.6%[21 µM] | 3.1% | 0.0% | -12.5% | 2.3% | 9.2%
COc1cc(C2C=C(c3cccs3)Nc3ncnn32)cc(OC)c1OC (stereo not given) | 2.5% | 2.2% | 0.651µM* | ? | ? | 0.82µM*
O=C(CCCOc1ccccc1)Nc1cc(S(=O)(=O)N2CCOCC2)ccc1N1CCOCC1 | 2.8% | -10.3% | ? | -2.2% | -2.5% | ?
COc1ccc(-c2nn(C)c3sc(C(=O)N4CCN(c5cccc(Cl)c5)CC4)cc23)cc1OC | -2.3% | -20.9% | -72.9% | . | -9.2% | 14.6µM*
O=C(COC(=O)C12CC3CC(CC(Br)(C3)C1)C2)NCc1ccco1 | 3.2% | -4.9% | -25.4% | . | . | -6.0%
COc1ccc(-c2ccc(S(=O)(=O)NCC3CCCO3)cc2)cc1 (stereo not given) | 2.5% | -2.7% | ? | -3.0% | -6.1% | 5.6%
Cc1ccc(C(=O)Nc2cccc(C(=O)NCc3ccccc3)c2)cc1 | 8.2% | -9.2% | -24.3% | -17.6% | 0.1% | ?
Cc1ccc(C)c(NC(=O)C(C)n2c(=O)cc(C(F)(F)F)c3c(C)nn(C)c32)c1 (stereo not given) | 1.9% | 4.8% | 2.2% | . | -4.7% | -19.8%
O=C(Nc1nc(-c2ccccn2)cs1)c1ccc(S(=O)(=O)N2CCCCC2)cc1 | . | . | . | . | -22.9% | .
COc1ccc(NS(=O)CCCc2ccccc2)cc1 (stereo not given) | . | . | -0.9% | -9.1% | . | -22.9%
Cc1ccc(-n2c(C)cc(C(=O)COc3c(CO)cc(F)cc3CO)c2C)cc1C | 8.1% | 3.0% | 3.66µM* | -7.1% | -6.5% | 9.2µM*
Cc1ccc(-n2c(=O)c3ccc(C(=O)NCc4ccccc4Cl)cc3n(CC(=O)Nc3cccc(F)c3)c2=O)cc1 | -2.3% | 3.0% | ? | . | -0.6% | ?
COc1ccc(-c2cnc3c(NC(C)=O)cc(-c4ccc(S(C)(=O)=O)cc4)cn23)cc1OC | . | . | 18.4µM* | -13.2% | . | ?
CN(C)/C=N/C(=S)Nc1ccc(Cl)c(Cl)c1 | -2.7% | ? | ? | 23.8µM* | 2.7% | ?
CCOc1ccc(NC(=O)Cn2nc(SC)c(S(=O)(=O)c3ccccc3)c2N)cc1 | 2.6% | 9.6% | ? | . | -6.3% | ?
O=Cc1ccccc1OCCCOc1cccc2cccnc12 | 5.1% | -12.1% | 2.06µM* | -25.9% | -5.1% | 4.61µM*
CCCn1c(CN2CCN(C(=O)OCC)CC2)nc2cc(NC(=O)CC)ccc21 | . | -22.1% | 4.61µM* | 5.3% | -3.6% | 3.26µM*
CCOC(=O)c1cnc2ccc(OCC)cc2c1N(C)Cc1ccccc1 | 1.2% | -16.8% | 23.1µM* | -7.6% | -7.4% | ?
SMILES | TDP1 inh | VDR inhibitor | TDP1 cell noCPT | PLK1 PBD inh | KAT2A inh | DT40 TDP1 CPT
Oc1ccc(-c2cn3c(n2)SCC3)cc1O | . | -14.2% | 23.1µM* | 23.8µM* | -5.0%[0.501 µM] | ?
Cc1nc(NC(=O)c2cccc(Cl)c2)sc1C(=O)N1CCCCC1 | -2.8% | -12.1% | 18.4µM* | -5.7% | -13.1% | 18.4µM*
O=C(Nc1ccc(F)c(Cl)c1)c1cc(C2CCCCN2C(=O)c2ccc3c(c2)CCO3)on1 (stereo not given) | . | . | 20.6µM* | -2.8% | . | 16.4µM*
c1ccc(Nc2c3c(nc4ccccc24)CCC3)cc1 | 2.6% | -0.5% | 14.6µM* | 2.9% | -4.8% | 5.17µM*
CCOc1ccc(C(=O)N[C@H](C(=O)Nc2ccc(S(=O)(=O)Nc3nccs3)cc2)C(C)C)cc1 | 2.4% | -13.1% | -13.7% | -3.4% | -2.2% | 10.8%
FC(F)(F)c1cc(C(F)(F)F)c2ccc(N/N=C/c3ccccc3)nc2n1 | 3.9% | -6.7% | 3.0% | -2.3% | -15.5% | 2.1%
O=c1oc2ccc(F)cc2cc1-c1nc(-c2cccs2)no1 | 5.1% | -0.1% | -13.7% | . | -13.1% | -19.8%
c1ccc(CCNc2nc(-c3ccccn3)nc3ccccc23)cc1 | 11.0% | -10.1% | 2.91µM* | -7.6% | ? | 3.26µM*
COCC(=O)OC1CCn2c1nc1c2C(=O)C(C)=C(NC(C)=O)C1=O (stereo not given) | . | -4.0% | 2.31µM* | -21.5% | . | 2.59µM*
CCN(c1ccccc1)S(=O)(=O)c1c(C)nc2scc(C)n2c1=O | 0.0% | 14.6% | -17.9% | . | 0.3% | 3.2%
CCOC(=O)N1CCN(C(=O)c2c(Cl)cnn2C)CC1 | 3.4% | -5.0% | 4.9% | 3.1% | 0.5% | 10.1%
Cc1nn(-c2ccccc2)c(C)c1/C=C1\C(=O)N(C)C(=S)N1C | -1.2% | 6.9% | 16.4µM* | -0.3% | -12.3% | ?
CC(C)c1ccc(CC(=O)N2CCC2(C)C(=O)NCCC#N)cc1 (stereo not given) | . | . | -24.6% | 1.0% | . | -34.0%
